# Measurements published in the supplement of paper PMC8728848.
# Many of the other results were omitted from the sample, so the strongest signals are more common in it than they were.
# Experiments:
# Assay in all cases: glycan array binding signal (z-score within array); higher = stronger binding
# Conditions in all cases: glycan notation: IUPAC condensed, linker removed
# [1] = molecular target: Gal(b1-4)GlcNAc(b1-3)[Gal(b1-4)GlcNAc(b1-6)]Gal(b1-4)GlcNAc
# Outline: (§1)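 From the Consortium for Functional Glycomics database, 3228 arrays were curated, keeping only those whose protein sequence was available. Binding is given as a within-array Z-score averaged across arrays sharing a protein sequence and across linkers. Negative Z-scores can be read as non-binding.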
# [2] = molecular target: Gal(b1-4)GlcNAc(b1-3)[GlcNAc(b1-6)]Gal(b1-4)GlcNAc
# Outline: as §1
# [3] = molecular target: Gal6S(b1-3)GlcNAc6S
# Outline: as §1
# [4] = molecular target: Gal6S(b1-4)Glc
# Outline: as §1
# [5] = molecular target: GalNAc(b1-4)GlcNAc(b1-3)GalNAc(b1-4)GlcNAc
# Outline: as §1
# [6] = molecular target: GalNAc(b1-4)GlcNAc6S
# Outline: as §1
# [7] = molecular target: GlcNAc(a1-4)Gal(b1-4)GlcNAc(b1-3)Gal(b1-4)GlcNAc
# Outline: as §1
# [8] = molecular target: GlcNAc(b1-2)Man(a1-3)[GlcNAc(b1-4)][GlcNAc(b1-2)Man(a1-6)]Man(b1-4)GlcNAc(b1-4)[Fuc(a1-6)]GlcNAc
# Outline: as §1
# [9] = molecular target: GlcNAc(b1-3)Gal(b1-4)Glc
# Outline: as §1
# [10] = molecular target: GlcNAc(b1-3)Gal(b1-4)GlcNAc(b1-3)Gal(b1-4)GlcNAc(b1-3)Gal(b1-4)GlcNAc(b1-2)Man(a1-3)[GlcNAc(b1-3)Gal(b1-4)GlcNAc(b1-3)Gal(b1-4)GlcNAc(b1-3)Gal(b1-4)GlcNAc(b1-2)Man(a1-6)]Man(b1-4)GlcNAc(b1-4)[Fuc(a1-6)]GlcNAc
# Outline: as §1
# [11] = molecular target: GlcNAc(b1-6)Gal(b1-4)GlcNAc
# Outline: as §1
# [12] = molecular target: Kdn(a2-3)Gal(b1-4)GlcNAc
# Outline: as §1
# [13] = molecular target: Neu5Ac(a2-3)Gal(b1-3)GlcNAc
# Outline: as §1
# [14] = molecular target: Neu5Ac(a2-3)Gal(b1-3)GlcNAc(b1-3)Gal(b1-4)GlcNAc
# Outline: as §1
# [15] = molecular target: Neu5Ac(a2-3)Gal(b1-3)[Fuc(a1-4)]GlcNAc
# Outline: as §1
# [16] = molecular target: Neu5Ac(a2-3)Gal(b1-4)GlcNAc(b1-2)Man
# Outline: as §1
# [17] = molecular target: Neu5Ac(a2-3)Gal(b1-4)GlcNAc(b1-3)Gal(b1-4)GlcNAc(b1-3)Gal(b1-4)GlcNAc(b1-2)Man(a1-3)[Neu5Ac(a2-3)Gal(b1-4)GlcNAc(b1-3)Gal(b1-4)GlcNAc(b1-3)Gal(b1-4)GlcNAc(b1-2)Man(a1-6)]GalNAc
# Outline: as §1
# [18] = molecular target: Neu5Ac(a2-3)Gal(b1-4)[Fuc(a1-3)]GlcNAc(b1-6)[Gal(b1-3)]GalNAc
# Outline: as §1
# [19] = molecular target: Neu5Ac(a2-3)Gal(b1-4)[Fuc(a1-3)]GlcNAc6S
# Outline: as §1
# [20] = molecular target: Neu5Ac(a2-6)Gal(b1-3)GlcNAc(b1-3)[Gal(b1-4)GlcNAc(b1-6)]Gal(b1-4)Glc
# Outline: as §1
# [21] = molecular target: Neu5Ac(a2-6)Gal(b1-4)GlcNAc(b1-2)Man(a1-3)[Neu5Ac(a2-6)Gal(b1-4)GlcNAc(b1-2)Man(a1-6)]Man(b1-4)GlcNAc(b1-4)GlcNAc
# Outline: as §1
# [22] = molecular target: Neu5Ac(a2-8)Neu5Ac(a2-3)[GalNAc(b1-4)]Gal(b1-4)Glc
# Outline: as §1
# [23] = molecular target: Neu5Ac(a2-8)Neu5Ac(a2-8)Neu5Ac
# Outline: as §1
binder,measurement,setting,value
"CC1G-10077 (Coprinopsis cinerea), A8NDT7 (protein) MALNEGVYWIRNSRFTNKVLDLDAANVAKGTSILDFNEHGTFNENHNQLWIVERFQSRDTYLIRSVHSNLVLDLSQGLSANGTPILCWTQHGGTNQQWRIEWVKDDNKTPLYRIVSVATGTAISHNEDDSSAYTVAWSVDDGPKQLWSFDPFVTPLLYRLRVKSTSRVLDLAAASADNGTLALAWEQHTAITKRNQLWWLPYRSGAEEYTIQCLETSTVADLSGGNSGNGTPIYGWQSHGGRNQQWKFEPTSDSGDYYHIKNVEGGSVMDAYMNDSQKRVGGWSNNGGDNQKWLLDPLPSPGPGWVLIQNGGTGKFLCSTPSGDIGTADGPETVYDYSVQWRFIQREYTGVYHVVNRATGAYLRQIGTSMPSIGLAEENDDELKDWWMLETYDNSEIGLASIISRWTGNVLDHYGGVSVQALDNNTENSYRSWAIIPARDWLTSFSLVNGQGGLCLAAQYAREETRLSTTANVNDFHAQWVFRKPSGSSGYTIQNKYNNHYVGGTSARWELVVCCNKYFGIRNTSTQKYLAIEDGQVTFQDQDMTDRKQCWELCSGRATDTSGNDYDLIYMDDDLLEVMIPWVGDKQGDLKHYIEKRATKKPPKDKGGWQLPAAGLIKKPKFNDIRQLLQELIEQWEWDVVNEEREQIQTLVSIDEAEARRLLGRRPHPDIVAAYQRSRSSTLFRIDRQGYFNIAGDRYVNIQGQYGDDSYFHIALPVGVRFGREQIRRFLRDSLDRSTSVTITPTTCKPPSGGPDYNRDPDSDGDNSWIKWTIAVVGTSAIKHSEL",glycan array binding signal (z-score),[1],1.18
same,glycan array binding signal (z-score),[2],3.85
same,glycan array binding signal (z-score),[3],-0.314
same,glycan array binding signal (z-score),[4],0.062
same,glycan array binding signal (z-score),[5],4.2
same,glycan array binding signal (z-score),[6],4.35
same,glycan array binding signal (z-score),[7],-0.431
same,glycan array binding signal (z-score),[8],-0.482
same,glycan array binding signal (z-score),[9],-0.371
same,glycan array binding signal (z-score),[10],-0.141
same,glycan array binding signal (z-score),[11],3.18
same,glycan array binding signal (z-score),[12],-0.466
same,glycan array binding signal (z-score),[13],-0.452
same,glycan array binding signal (z-score),[14],-0.476
same,glycan array binding signal (z-score),[15],-0.473
same,glycan array binding signal (z-score),[16],-0.331
same,glycan array binding signal (z-score),[17],-0.417
same,glycan array binding signal (z-score),[18],-0.37
same,glycan array binding signal (z-score),[19],-0.468
same,glycan array binding signal (z-score),[20],0.306
same,glycan array binding signal (z-score),[21],-0.326
same,glycan array binding signal (z-score),[22],-0.233
same,glycan array binding signal (z-score),[23],-0.448
